Test results: PubChem BioAssay (Tox21)
Results filed as inconclusive are left out. A call without a number means that no potency is given here. Activity calls are given as the source filed them. Calls come from the whole dose curve; as a rule, active = well fitted curve in the direction sought with a large enough effect in the repeat runs; inconclusive = weak or mixed curves; inactive = no such curve, though single readings can be large; an effect the other way counts as inactive or inconclusive.

Assay: qHTS assay to identify small molecule antagonists of the retinoid acid receptor (RAR) signaling pathway - cell viability counter screen (AID 1159551); note: nearly all actives have a fitted effect of over 35% in size
Conditions: C3RL4 cells viability, ATP luminescence (CellTiter-Glo), 6 h; series mostly up to 92.4 µM
Method in brief: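 Following overnight attachment, C3RL4 reporter cells received DMSO-dissolved compounds and then retinol (1 uM final). Six hours later at 37 C, ATP content was measured by CellTiter-Glo luminescence.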
In the case of `Oc1ccc(C(O)CNCCCCCCNCC(O)c2ccc(O)c(O)c2)cc1O` (stereo not drawn), the Potency is reported as “inactive”.
With `CC1(C)[C@H]2CC[C@]1(C)[C@H](O)C2` the Potency was “inactive”.
With `COC(=O)C(C)=O` the Potency was “inactive”.
For `C=CCCCCCC`, the Potency was “inactive”.
For `CCCCCCc1ccc(N)cc1`, the Potency was “inactive”.
For `O=C1c2cccc(O)c2C(=O)c2c(O)cc(CO)cc21`, the Potency was “inactive”.
For `CCN(CC)CCOc1ccc2c(c1)C(=O)c1cc(OCCN(CC)CC)ccc1-2`, the Potency was “inactive”.
In the case of `Cn1c(NCCN(CCO)CCCc2ccc([N+](=O)[O-])cc2)cc(=O)n(C)c1=O`, the Potency is reported as “inactive”.
In the case of `CCOC(=O)[C@H](CCc1ccccc1)N[C@H]1CCc2ccccc2N(CC(=O)O)C1=O`, the Potency is reported as “inactive”.
For `CC(=O)OC/C=C/c1ccccc1`, the Potency was “inactive”.
For `COC(=O)CSc1cc(N=c2sc(=O)n3n2CCCC3)c(F)cc1Cl`, the Potency was “inactive”.
In the case of `CC(C)(C)c1cc(O)c(C(C)(C)C)cc1O`, the Potency is reported as “inactive”.
For `CC1=CCC(C(C)C)C=C1` (stereo not drawn), the Potency was “inactive”.
In the case of `O=C=NC1CCC(CC2CCC(N=C=O)CC2)CC1` (stereo not drawn), the Potency is reported as “inactive”.
For `Nc1ccc(C(=O)Nc2ccccc2N)cc1`, the Potency was “inactive”.
With `CC[C@H](C)[C@H](N)C(=O)O` the Potency was “inactive”.
In the case of `CC/C(=C\C(=N/O)C(N)=O)C(C)[N+](=O)[O-]` (stereo not drawn), the Potency is reported as “inactive”.
For `Cc1c(Cn2ccnc2)c2ccccc2n1CCC(=O)O`, the Potency was “inactive”.
With `CC(=O)N(CC(=O)N(C)C)c1ccccc1` the Potency was “inactive”.
For `CN1CCC(=C2c3ccccc3CCc3sccc32)CC1`, the Potency was “inactive”.

Assay: qHTS assay to identify small molecule antagonists of the retinoic acid receptor (RAR) signaling pathway (AID 1159552; note: nearly all actives have a fitted effect of over 50% in size)
Conditions: C3RL4 RARE luciferase reporter, retinol-stimulated, 6 h; series mostly up to 92.4 µM
Method in brief: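 C3RL4 RARE-luc cells, overnight plating; retinol 1 uM final added right after compound; 6 hr 37 C; luciferase read at 30 min RT.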
With `C=Cc1c(C)c2cc3[nH]c(cc4nc(cc5nc(cc1[nH]2)C(C)=C5CCC(=O)O)C(CCC(=O)O)=C4C)c(C)c3C=C` the Potency was “inactive”.
With `CCCCCOC(=O)COc1cc(N2C(=O)C3=C(CCCC3)C2=O)c(F)cc1Cl` the Potency was “inactive”.
With `CCCCCCc1ccc(N)cc1` the Potency was “inactive”.
With `O=C1c2cccc(O)c2C(=O)c2c(O)cc(CO)cc21` the Potency was “inactive”.
For `CCN(CC)CCOc1ccc2c(c1)C(=O)c1cc(OCCN(CC)CC)ccc1-2`, the Potency was “inactive”.
In the case of `NC(N)=N/N=C/c1c(Cl)cccc1Cl`, the Potency is reported as “inactive”.
With `O=C(c1ccccc1)c1ccc2n1CCC2C(=O)O` (stereo not drawn) the Potency was “inactive”.
For `N[C@H]1C(O)O[C@H](CO)[C@H](O)[C@@H]1O` (stereo partly drawn), the Potency was “inactive”.
With `CCN1CCC[C@H]1CNC(=O)c1c(OC)ccc(Br)c1OC` the Potency was “inactive”.
In the case of `O=C(O)c1cccc(N(Cc2cccnc2)c2ccc(OC(F)F)c(OC(F)F)c2)c1`, the Potency is reported as “inactive”.
In the case of `O=C(c1ccc(O)cc1)c1ccc(O)cc1`, the Potency is reported as “inactive”.
For `OCC1CC2CC1C1CCC(CO)C21` (stereo not drawn), the Potency was “inactive”.
In the case of `CCCCCCCCC(CO)CCCCCC` (stereo not drawn), the Potency is reported as “inactive”.
For `Nc1ccc(C(=O)Nc2ccccc2N)cc1`, the Potency was “inactive”.
With `CCCOc1ccc2nc(NC(=O)OC)[nH]c2c1` the Potency was “inactive”.
With `CC/C(=C\C(=N/O)C(N)=O)C(C)[N+](=O)[O-]` (stereo not drawn) the Potency was “inactive”.
In the case of `O=C1CCCCCO1`, the Potency is reported as “inactive”.
In the case of `Oc1ccc2c(c1)OCO2`, the Potency is reported as “inactive”.
